Results taken from PubChem BioAssay (EPA / NIEHS).
Inconclusive results are not listed. Calls of active or inactive are those of the source. How the source made its calls, unless noted: active means hit-call score of the fitted dose curve at least 0.9, where 1 is the maximum; inactive means score below 0.9.

Columns and labels:
[1] = CCTE_Harrill_HTTr_Viability_MCF7: CCTE's 6-hour Cell Viability Assessment for the High-Throughput Transcriptomics (HTTr) Platform, in MCF-7 cells cultured in DMEM + 10% fetal bovine serum, Harrill Lab (AID 2284010)
Method in brief: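 Viability measured through PI dye exclusion by high-content imaging at 6 h post-dosing.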

[2] = CCTE_Harrill_HTTr_Apoptosis_MCF7: CCTE's 6-hour Apoptosis Assessment for the High-Throughput Transcriptomics (HTTr) Platform, in MCF-7 cells cultured in DMEM + 10% fetal bovine serum, Harrill Lab (AID 2284011)
Method in brief: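 Cells are dosed with test chemicals at eight concentrations and imaged 6 hours later for caspase-3/7 activity using a green fluorogenic detection reagent. Activity is fitted in both directions against DMSO controls.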

[3] = CCTE_Harrill_HTTr_CellCount_MCF7: CCTE's Cell Proliferation Assessment for the High-Throughput Transcriptomics (HTTr) Platform, Harrill Lab (AID 2284012; active means hit-call score of the fitted dose curve at least 0.9, where 1 is the maximum;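 further: count of Hoechst-stained nuclei per well by high-content imaging in MCF-7 cells; cells exposed to compound for six hours; intended direction is loss of nuclei count meaning fewer cells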)
Method in brief: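 Nuclei counting (Hoechst, high content imaging) in MCF-7 after a 6 h treatment at eight concentrations. Activity fitted bidirectionally, DMSO as negative control.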

Compound	outcome [1]	outcome [2]	outcome [3]	AC50 [2]
CC(=O)CCC(=O)O	inactive	inactive		
Cc1ccncc1	inactive	inactive		
CCCO	inactive	inactive		
CCCCCCOC(C)=O	inactive	inactive		
[O-]/[N+](=N\O)c1ccccc1	inactive	inactive	inactive	
COc1ccccc1O	inactive	inactive	inactive	
CCCCCC(=O)O[C@]1(C(C)=O)CC[C@H]2[C@@H]3CCC4=CC(=O)CC[C@]4(C)[C@H]3CC[C@@]21C	inactive	inactive		
CNC(=C[N+](=O)[O-])NCCSCc1ccc(CN(C)C)o1	inactive			
NC(=O)c1cccnc1	inactive	inactive	inactive	
CC1=CCC(=C(C)C)CC1	inactive	inactive		
COC(=O)c1ccc(C(=O)OC)cc1	inactive	inactive		
CN(C)CCC=C1c2ccccc2CCc2ccccc21	inactive	inactive		
CC(O)CN (configuration not stated)	inactive	inactive		
OCC=Cc1ccccc1	inactive	inactive		
C=C(C)C(N)=O	inactive	inactive		
NC(=O)c1c(Cl)cccc1Cl	inactive	inactive	inactive	
NC(=O)c1cnccn1	inactive	inactive		
C=C1CC/C=C(\C)CC[C@@H]2[C@@H]1CC2(C)C	inactive	inactive		
O=C(OCc1ccccc1)c1ccccc1O	inactive	inactive		
CCCCCC1CCC(=O)O1 (configuration not stated)	inactive	inactive		

Compound	outcome [1]	outcome [2]	outcome [3]	AC50 [2]
CCOC(=O)C=Cc1ccccc1	inactive	inactive		
O=C1OCc2ccccc21	inactive	inactive		
C=CC(C)CCCC(C)(C)O (configuration not stated)	inactive	inactive		
CCCCCCCCCO	inactive	inactive		
Cc1cccc(C)c1	inactive	inactive	inactive	
CCOC(=O)COC(=O)c1ccccc1C(=O)OCC	inactive	inactive		
c1coc(CNc2ncnc3nc[nH]c23)c1	inactive	inactive		
Cc1cc(O)c2c(c1)C(=O)c1cc(O)cc(O)c1C2=O	inactive	inactive	inactive	
CC(=O)C1=C(C)[C@@H]2C[C@@]3(C1)[C@H](C)CC[C@H]3C2(C)C	inactive	inactive	inactive	
CN(C)C(=O)Nc1ccccc1	inactive	inactive	inactive	
Cc1ccc(C(C)(C)O)cc1	inactive	inactive	inactive	
CC(=O)OC/C=C(C)/C=C/C=C(C)/C=C/C1=C(C)CCCC1(C)C	inactive	inactive	inactive	
CN1CCc2cccc3c2[C@H]1Cc1ccc(O)c(O)c1-3	inactive	inactive	inactive	
CCCCCCCCCC(=O)OCC	inactive	inactive	inactive	
O=C(O)c1cc(C(=O)O)c(C(=O)O)cc1C(=O)O	inactive	inactive	inactive	
O=c1cc(-c2ccc(O)cc2)oc2cc(O)cc(O)c12	inactive	inactive	inactive	
C[C@H](CCC(=O)O)[C@H]1CC[C@H]2[C@@H]3CC[C@@H]4C[C@H](O)CC[C@]4(C)[C@H]3CC[C@]12C	inactive	inactive	inactive	
COc1ccc2[nH]cc(CCNC(C)=O)c2c1	inactive	inactive	inactive	
O=C(O)c1ccccc1O	inactive	inactive	inactive	
O=C1CCCCCCCCCCCC(=O)OCCO1	inactive	inactive	inactive	

Compound	outcome [1]	outcome [2]	outcome [3]	AC50 [2]
Cc1cccc(O)c1	inactive	inactive	inactive	
CC12CCC(C1)C(C)(C)C2O (configuration not stated)	inactive	inactive	inactive	
CCCCOC(=O)C(C)OC(=O)CCC (configuration not stated)	inactive	inactive	inactive	
CCCCCCCCCCCCCC(=O)OCC	inactive	inactive	inactive	
CC(=O)CC(=O)N(C)C	inactive	inactive	inactive	
O=C(O)c1cc2ccccc2cc1O	inactive	inactive	inactive	
CC(C)Cc1ccccc1	inactive	inactive	inactive	
COC(=O)C(C)Oc1ccc(Oc2ncc(C(F)(F)F)cc2Cl)cc1 (configuration not stated)	inactive	inactive	inactive	
O=C1OC2(c3ccc(O)cc3Oc3cc(O)ccc32)c2ccccc21	inactive		inactive	171 nM (active)
CC(O)COCC(C)O (configuration not stated)	inactive	inactive	inactive	
c1ccc2scnc2c1	inactive	inactive	inactive	
CC(=O)C1C(=O)C=C(C)OC1=O (configuration not stated)	inactive	inactive	inactive	
NC(N)=NC(N)=NCCc1ccccc1	inactive	inactive	inactive	
CN(C)C	inactive	inactive	inactive	
C1COCO1	inactive	inactive	inactive	
c1ccc(Cc2ccccc2)cc1	inactive	inactive	inactive	
NC(N)=S	inactive	inactive	inactive	
CCCc1ccc(O)cc1	inactive	inactive	inactive	
CN(C)CCCNCCCN(C)C	inactive	inactive	inactive	
COc1ccc(C(C)=O)cc1	inactive	inactive	inactive	
